PolyA inh: blocks polyadenylation in yeast reporter cells; S. cerevisiae SKY197-pL101 polyadenylation reporter, beta-gal luminescence; efflux-impaired pdr1/pdr3 knockout yeast; score 100 = 6 SD above DMSO; activity score, % at 12 µM; 300,000 tested, 0.02% active; AID 1875;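 active = lowest replicate activity score at least 50, where 100 means six control SD above control mean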;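 note: yeast exposed to compound for 9 h at 30 °C; higher score means more reporter readthrough which indicates perturbed polyadenylation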
ssDAF12 agonist: activates DAF-12 receptor from parasite S. stercoralis. AID 652126. HEK293 ssDAF-12/GRIP1 lit1-tk-luc reporter, luminescence; % of 3 µM dafachronic acid response. activation, % at 6.8 µM. 370,000 tested, 1% active;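 active = activation above the mean over all tested compounds plus 3 SD, cut at about 0.9% in these data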
hgDAF-12 ag: activates the H. glycines DAF-12 receptor ligand-binding domain. HEK293 GAL4-hgDAF12 UAS-luciferase reporter, agonist luminescence; normalized to butyrate control. activation, % at 6.8 µM. 370,000 tested, 1.8% active. AID 687014;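 active = activation above a cutoff set at the mean of all screened compounds plus 3 SD, cut at about 10% in these data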
DAX1 inh-1: NR0B1 (DAX1) inhibition; AID 504766; HEK293 Gal4-DAX1 luciferase reporter, luminescence; inhibition, % at 6.75 µM; 340,000 tested, 0.99% active; P51843;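 active = inhibition above the mean over all tested compounds plus 3 SD, cut at about 4.2% in these data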;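 note: inhibition shows as a rise in luminescence from relieved DAX1 repression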
DAX1 inh-2: DAX1 (NR0B1) inhibition, primary screen; HEK293T StAR-luciferase reporter, SF-1/DAX-1 repression relief; inhibition, % at 6.8 µM; 370,000 tested, 1.1% active;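 active = inhibition above the mean over all tested compounds plus 3 SD, cut at about 3.6% in these data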;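 note: higher inhibition means more luminescence from relief of DAX-1 repression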
hcDAF-12 act: activates DAF-12 receptor from parasite H. contortus | 370,000 tested, 1.4% active | activation, % at 6.8 µM | AID 652067 | HEK293 hcDAF-12 lit1-tk-luc reporter, luminescence; 0% DMSO, 100% Δ7-dafachronic acid;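 active = activation above the mean of all tested compounds plus 3 SD, cut at about 5.5% in these data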
hgDAF12 ag: confirmation of H. glycines DAF-12 agonists; shares compounds with hgDAF-12 ag; HEK293 GAL4-hgDAF12 luciferase reporter, agonist mode; percent of butyrate response; activation, % at 6.8 µM; 3,300 tested, 80% active; AID 743050;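 active = mean activation over triplicate wells above the hit cutoff derived from the earlier primary screen, cut at about 11% in these data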
LXRb DAF12 ctr: LXR-beta agonism as DAF-12 counter-screen | shares compounds with hgDAF-12 ag | HEK293 Gal4-LXR luciferase reporter, 24 h | activation, % at 6.8 µM | 3,300 tested, under 10 active;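 active = mean activation of the triplicate above a set limit carried over from the primary screen, none filed active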
Target sequence (P55055 whole entry, looked up, the tested form may be a part): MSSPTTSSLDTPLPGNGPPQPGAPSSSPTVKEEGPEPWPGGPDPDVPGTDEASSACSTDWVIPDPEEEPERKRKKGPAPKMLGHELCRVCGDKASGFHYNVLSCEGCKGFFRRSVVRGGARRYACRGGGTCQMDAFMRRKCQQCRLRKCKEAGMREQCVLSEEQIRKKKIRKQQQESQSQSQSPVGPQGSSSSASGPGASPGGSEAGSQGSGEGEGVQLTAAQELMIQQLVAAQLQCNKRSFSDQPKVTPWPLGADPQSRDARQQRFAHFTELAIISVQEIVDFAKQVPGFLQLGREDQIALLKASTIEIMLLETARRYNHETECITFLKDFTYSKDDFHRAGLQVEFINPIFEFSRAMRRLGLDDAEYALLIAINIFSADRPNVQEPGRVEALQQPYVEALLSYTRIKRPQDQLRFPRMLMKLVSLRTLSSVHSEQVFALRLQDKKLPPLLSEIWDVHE
A number is an active result; n = inactive; x = not tested or not shown. This is a sample that favours compounds with a hit; in the whole collection about 4.1% have one here.

SMILES	PolyA inh	ssDAF12 agonist	hgDAF-12 ag	DAX1 inh-1	DAX1 inh-2	hcDAF-12 act	hgDAF12 ag	LXRb DAF12 ctr
O=c1oc2ccccc2cc1-c1cn2cccnc2n1	n	n	14	n	4.1	n	18	n
Cn1cc(CN2C[C@H]3CC[C@H]2C3)c(-c2ccccc2F)n1	n	n	n	n	n	n	x	x
C/C(=N/NC(=O)c1ccccn1)c1ccncc1	n	n	14	n	n	n	n	n
Cc1ccc(NC(=O)c2ccccc2F)nc1	n	n	14	n	n	n	14	n
O=C(N/N=C/c1cccc(O)c1)c1ccccc1O	n	n	16	n	n	n	n	n
Cc1ccc(S(=O)(=O)c2nnn3c2nc(NC2CCN(Cc4ccccc4)CC2)c2ccccc23)cc1C	n	x	x	n	x	x	x	x
O=C(Nc1ccccc1C(=O)N/N=C/c1ccncc1)c1ccccc1	n	n	14	n	n	n	12	n
C(=C\c1nnc(-c2cccs2)o1)/c1ccccc1	n	n	18	n	3.7	n	16	n
CS(=O)(=O)c1ccc(-c2cccc(NC(=O)c3ccc(Br)o3)c2)nn1	n	n	n	n	n	n	x	x
CCN(C(=O)CSc1nc2cc(S(=O)(=O)N(CC)CC)ccc2n1CC)C1CCS(=O)(=O)C1 (centres undefined)	n	n	n	n	n	n	x	x
Cc1ccc(C(=O)N2O[C@]34C=C[C@]25C[C@@H](O)CC[C@]5(C)C3CC[C@]2(C)[C@@H]([C@H](C)/C=C/[C@H](C)C(C)C)CC[C@H]24)cc1 (some centres undefined)	x	n	n	x	n	n	x	x
CN(C)CCCN(C(=O)C1COc2ccccc2O1)c1nc2cc3c(cc2s1)OCO3 (centres undefined)	n	n	n	n	n	n	x	x
COc1ccccc1Cc1c(-c2ccc(OC)c(OC)c2)nc2c3ccccc3ccn12	x	n	n	x	n	n	x	x
COc1ccc(Cn2c(O)c(C=Nc3ccc(OC)cc3)c3ccccc3c2=O)cc1	n	n	n	n	n	n	x	x
Cc1ccc(-c2nn(-c3ccccc3)cc2C=O)o1	n	n	13	n	n	n	n	n
O=C(c1ccc(Cl)s1)N1CCc2ccccc21	n	1.5	15	n	n	6.4	18	n
COc1ccccc1-c1nnc(SCC(=O)N2CCCCC2)o1	n	n	n	n	n	n	x	x
COc1cccc(N2CCN(C(=O)c3ccc4nc(N5CCCCC5)sc4c3)CC2)c1	n	n	21	5.5	n	n	n	n
O=C(CCSc1ccccn1)Nc1ccc(Br)cc1	n	1.1	14	n	n	n	11	n
CCOC(=O)c1c(C)[nH]c(C(=O)CSc2ccccc2)c1C	n	n	18	n	n	5.6	14	n
CSc1ccc(-c2cc(=O)c3ccccc3o2)cc1	n	3.1	18	n	3.9	10	18	n
NS(=O)(=O)c1ccc(NC(=O)/C=C/c2ccccc2[N+](=O)[O-])cc1	n	n	n	n	n	n	x	x
CCc1ccc(C(=O)Nc2cc(C)ccc2F)s1	n	n	16	n	n	n	n	n
CN(c1ccccc1)S(=O)(=O)c1ccc(C(=O)Nc2ncccc2O)cc1	n	n	n	n	n	n	x	x
CC(=O)O[C@@H]1CCC[C@@]2(C(=O)Nc3ccccc32)[C@H]1NC(=O)C(C)C	x	n	n	x	n	n	x	x
SMILES	PolyA inh	ssDAF12 agonist	hgDAF-12 ag	DAX1 inh-1	DAX1 inh-2	hcDAF-12 act	hgDAF12 ag	LXRb DAF12 ctr
O=C(NCCN1C(=O)C2C3C=CC(C3)C2C1=O)Nc1ccc(Br)cc1 (centres undefined)	n	n	13	n	n	n	11	n
CC(Sc1nnc(NCc2ccccc2)s1)C(=O)Nc1ccc2c(c1)C(=O)c1ccccc1C2=O (centres undefined)	n	n	15	n	n	n	n	n
CC(=O)N/N=C\c1ccccc1OC/C=C/c1ccccc1	n	n	n	n	n	n	x	x
Nc1ccc2c(c1)Cc1cc(N)c(Cl)cc1-2	x	n	15	n	n	n	12	n
c1ccc(-c2cn3nc(-c4ccccc4)cnc3n2)cc1	x	n	17	n	n	n	n	n
COc1ccc(NC(=O)Cn2c(CCC(=O)O)ccc2-c2ccccc2)cc1	n	n	n	n	n	n	x	x

High-throughput results (PubChem)
